This note sets out measurements from PubChem BioAssay (EPA / NIEHS).

What all share (details): mRNA level, 48 h; actives raise or lower the signal
Read-out in assay [1]: ATP-citrate lyase (ACLY), ACLY (gene 47)
In words: LTEA_HepaRG_ACLY: Life Technologies and Expression Analysis (LTEA) Assay for ATP-citrate lyase (ACLY) using HepaRG (AID 2283466). The method, boiled down: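 qRT-PCR readout of ACLY transcript after 48 h chemical treatment of HepaRG cells; expression normalized to three housekeeping genes. Eight-point half-log series, highest 100 uM, 0.5% DMSO vehicle. Gain or loss fitted against DMSO baseline.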

Read-out in assay [2]: Peroxisomal acyl-coenzyme A oxidase 1 (ACOX1) gene, ACOX1 (gene 51)
The assay can be described thus: LTEA_HepaRG_ACOX1: Life Technologies and Expression Analysis (LTEA) Assay for Peroxisomal acyl-coenzyme A oxidase 1 (ACOX1) gene using HepaRG (AID 2283467). The method, boiled down: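 HepaRG, 48 h chemical exposure, 8-pt half-log series from 100 uM top, 0.5% DMSO vehicle, duplicates. Readout: ACOX1 mRNA by Fluidigm qRT-PCR, housekeeping-normalized; bidirectional fit vs DMSO baseline.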

Read-out in assay [3]: Alkaline Phosphatase, Placental (ALPP) gene, ALPP (gene 250)
The assay can be described thus: LTEA_HepaRG_ALPP: Life Technologies and Expression Analysis (LTEA) Assay for Alkaline Phosphatase, Placental (ALPP) gene using HepaRG (AID 2283468).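 On AC50: differentiated human HepaRG liver cells in serum-free induction medium; ALPP transcript by TaqMan qRT-PCR normalized to ACTB GAPDH and POLR2A.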 The method, boiled down: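 Using human liver HepaRG cells, chemicals are tested in duplicate over 48 h at half-log concentrations topping at 100 uM; phenobarbital 1 mM serves as induction control. ALPP mRNA change by qRT-PCR, bidirectional fit against vehicle.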

Read-out in assay [4]: Bcl-2 (BAD) gene, BAD (gene 572)
In words: LTEA_HepaRG_BAD: Life Technologies and Expression Analysis (LTEA) Assay for Bcl-2 (BAD) gene using HepaRG (AID 2283469). The method, boiled down: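 HepaRG, 48 h exposure, 8-pt half-log curve from 100 uM in 0.5% DMSO, duplicates. Readout: TaqMan qRT-PCR for BAD mRNA, housekeeping-normalised (ACTB/GAPDH/POLR2A); gain or loss fitted against DMSO baseline.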

Read-out in assay [5]: Bcl-2 (BAX) gene, BAX (gene 581)
In words: LTEA_HepaRG_BAX: Life Technologies and Expression Analysis (LTEA) Assay for Bcl-2 (BAX) gene using HepaRG (AID 2283470). The method, boiled down: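 qRT-PCR read-out of BAX mRNA, normalized to three housekeeping genes, after 48 h chemical exposure of human HepaRG cells in serum-free induction medium; eight-point half-log series, top 100 uM, 0.5% DMSO vehicle; bidirectional fit versus DMSO.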

Read-out in assay [6]: adenosine kinase (ADK) gene, ADK (gene 132)
In words: LTEA_HepaRG_ADK: Life Technologies and Expression Analysis (LTEA) Assay for adenosine kinase (ADK) gene using HepaRG (AID 2283471). The essentials: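 Read-out is ADK transcript level measured by qRT-PCR and normalised to three housekeeping genes. Cells are human HepaRG, dosed for 48 h at up to 100 uM in 0.5% DMSO. Gain or loss of signal is fitted against DMSO controls.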

Read-out in assay [7]: Alpha-fetoprotein (AFP) gene, AFP (gene 174)
The assay can be described thus: LTEA_HepaRG_AFP: Life Technologies and Expression Analysis (LTEA) Assay for Alpha-fetoprotein (AFP) gene using HepaRG (AID 2283472).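 On AC50: AFP transcript by TaqMan qRT-PCR normalized to ACTB GAPDH and POLR2A.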 The essentials:
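qRT-PCR (Fluidigm TaqMan) readout of AFP transcript, normalized to three housekeeping genes, fitted bidirectionally against 0.5% DMSO baseline. HepaRG cells received chemicals for 48 h in serum-free induction medium, top concentration 100 uM, half-log steps.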

Read-out in a further assay: BCL2L11 (gene 10018)
In words: LTEA_HepaRG_BCL2L11: Life Technologies and Expression Analysis (LTEA) Assay for Bcl-2 (BCL2L11) gene using HepaRG (AID 2283473). The method, boiled down: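 Human hepatic HepaRG cultures are treated 48 h with test chemicals (maximum 100 uM, 0.5% DMSO vehicle). Expression of BCL2L11 is measured by qRT-PCR against ACTB, GAPDH and POLR2A, with activity in either direction scored relative to vehicle.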

Read-out in assay [8]: Apolipoprotein A-V (APOA5) gene, APOA5 (gene 116519)
In words: LTEA_HepaRG_APOA5: Life Technologies and Expression Analysis (LTEA) Assay for Apolipoprotein A-V (APOA5) gene using HepaRG (AID 2283474). The method, boiled down:
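Concentration-response of APOA5 expression in HepaRG: eight half-log doses to 100 uM, 48 h, qRT-PCR normalized to ACTB/GAPDH/POLR2A, bidirectional fitting with 0.5% DMSO as baseline.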

Read-out in assay [9]: Apoptosis regulator Bcl-2 (Homo sapiens) (UniProt P10415)
The assay can be described thus: LTEA_HepaRG_BCL2: Life Technologies and Expression Analysis (LTEA) Assay for Bcl-2 gene using HepaRG (AID 2283475). The method, boiled down: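 qRT-PCR read-out (Fluidigm TaqMan) of BCL2 transcript, normalised to three housekeeping genes, after 48 h chemical exposure of HepaRG cells; 8-point half-log series, top 100 uM, 0.5% DMSO vehicle. Gain or loss of signal fitted relative to DMSO baseline.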

The structures appear in SMILES notation. Calls of active or inactive are those of the source. How the source made its calls: active means hit-call score of the fitted dose curve at least 0.9, where 1 is the maximum; inactive means score below 0.9.

Sequence of Apoptosis regulator Bcl-2 (Homo sapiens) (P10415 whole entry, looked up): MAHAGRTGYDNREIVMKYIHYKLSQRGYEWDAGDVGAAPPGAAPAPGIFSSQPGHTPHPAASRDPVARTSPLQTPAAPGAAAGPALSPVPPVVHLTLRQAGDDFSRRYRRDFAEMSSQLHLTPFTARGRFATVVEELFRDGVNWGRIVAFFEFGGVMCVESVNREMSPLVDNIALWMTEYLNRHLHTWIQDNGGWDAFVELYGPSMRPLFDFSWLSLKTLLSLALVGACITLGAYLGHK

For `CC(C)=CCC/C(C)=C\CO`, the compound was classed as inactive in [1], in [2], in assay [3], in assay [4], in assay [5] and in [6]. Besides, the result (in assay [7]; in the assay with BCL2L11 (gene 10018); in assay [8]; in assay [9]) was inactive.
For the compound `CCn1nc(Cc2ccccc2)cc1C1CCN(C[C@H]2C[C@H](N(C)[C@@H](C(=O)O)C(C)C)C[C@@H]2c2cccc(F)c2)CC1`, the half-maximal activity concentration (AC50) in assay [1] is 75.7 µM (active); in [3], 23.8 µM (active); in assay [7] it was 50 µM (active). In addition, the compound was called inactive (in [2]; in assay [4]; in assay [5]; in assay [6]; in the assay with BCL2L11 (gene 10018); in assay [8]). Further, the compound was classed as inactive in [9].
For the compound `CCc1cc(SCc2sc(-c3ccc(C(F)(F)F)cc3)nc2CN2CCN(c3ccc(OC)cc3)CC2)ccc1OCC(=O)O`, the AC50 in assay [1] was 93.4 µM (active); in [2] it was 92.7 µM (active); in assay [3], 6.34 µM (active); in assay [4], 87 µM (active); in assay [5], 97.2 µM (active); in [6], 90.9 µM (active). In addition, the AC50 is 7.69 µM (active) in [7], 89.4 µM (active) in the assay with BCL2L11 (gene 10018) and 8.96 µM (active) in assay [9]. Also, the result in assay [8] was inactive.
Turning to `Cc1c(-c2cccnc2)c2ccccc2n1CCCCC(=O)O`, the compound was classed as inactive in [1], in assay [2], in [3], in [4], in assay [5] and in assay [6]. Moreover, the compound was called inactive (in assay [7]; with BCL2L11 (gene 10018); in assay [8]; in assay [9]).
`CCOC(=O)CC(CC(=O)OCC)(OC(C)=O)C(=O)OCC`: the outcome in assay [1], in assay [2], in assay [3], in [4], in assay [5] and in assay [6] was inactive. The call (in [7]; with BCL2L11 (gene 10018); in [8]; in [9]) was inactive.
Regarding `Cc1ccc(N)cc1O`, the outcome in assay [1], in [2], in assay [3], in assay [4], in [5] and in assay [6] was inactive. Further, the compound was classed as inactive (in assay [7]; with BCL2L11 (gene 10018); in [8]; in assay [9]).
On to `CCC(C)(C)C(=O)O[C@H]1C[C@@H](C)C=C2C=C[C@H](C)[C@H](CC[C@@H]3C[C@@H](O)CC(=O)O3)[C@H]21`, for which the half-maximal activity concentration (AC50) in assay [1] was 13.5 µM (active). In addition, the call in assay [2], in [3], in [4], in assay [5], in [6] and in [7] was inactive. The outcome (in the assay with BCL2L11 (gene 10018); in assay [8]; in assay [9]) was inactive.
In the case of `O=C(O)c1cccc(Oc2ccccc2)c1`, the compound was called inactive in assay [1], in assay [2], in assay [3], in [4], in assay [5] and in [6]. Moreover, the call (in assay [7]; with BCL2L11 (gene 10018); in assay [8]; in assay [9]) was inactive.
Regarding `CC(C)(O)c1coc(S(=O)(=O)NC(=O)Nc2c3c(cc4c2CCC4)CCC3)c1`, the compound was classed as inactive in [1], in assay [2], in [3], in assay [4], in [5] and in assay [6]. Besides, the result (in assay [7]; with BCL2L11 (gene 10018); in assay [8]; in assay [9]) was inactive.
In the case of `C=CCCCCCCCCC(=O)O`, the compound was classed as inactive in [1], in [2], in assay [3], in assay [4], in assay [5] and in assay [7]. In addition, the outcome (with BCL2L11 (gene 10018); in assay [8]; in [9]) was inactive. Besides, the AC50 in [6] was 0.00684 µM (active).
Take `COc1ccc(-n2nc(C(F)F)cc2-c2ccc(S(C)=O)cc2)cc1` (stereo not given): the compound was classed as inactive in assay [1], in assay [2], in [3], in assay [4], in assay [5] and in [6]. For the same compound, the call (in assay [7]; with BCL2L11 (gene 10018); in assay [8]; in assay [9]) was inactive.
In the case of `Cn1c(=O)cc(Oc2ccc(F)cc2F)c2cnc(NCC(C)(C)O)nc21`, the outcome in assay [1], in assay [2], in assay [4], in assay [5], in assay [6] and in assay [7] was inactive. Moreover, the compound was classed as inactive (with BCL2L11 (gene 10018); in assay [8]; in [9]). Also, the half-maximal activity concentration (AC50) in assay [3] is 20.7 µM (active).
Turning to `COc1ccc(/C=C/S(=O)(=O)NC(=O)c2ccc(C)cc2Cl)cc1`, the outcome in [1], in assay [2], in [3], in [4], in assay [5] and in assay [6] was inactive. The compound was called inactive (in assay [7]; with BCL2L11 (gene 10018); in assay [8]; in assay [9]).
Regarding `Nc1ccc(Nc2ccccc2)cc1`, the outcome (in [1]; in assay [2]; in assay [5]; in [6]; with BCL2L11 (gene 10018); in [8]) was inactive. Further, in [9], the compound was classed as inactive. In addition, the AC50 in assay [3] is 50 µM (active); in assay [4] it was 11.9 µM (active); in assay [7], 75.9 µM (active).
Take `CC(=O)OC[C@H]1O[C@@](COC(C)=O)(O[C@H]2O[C@H](COC(C)=O)[C@@H](OC(C)=O)[C@H](OC(C)=O)[C@H]2OC(C)=O)[C@@H](OC(C)=O)[C@@H]1OC(C)=O`: the result in assay [1], in [2], in assay [3], in assay [4], in [5] and in assay [6] was inactive. Further, the outcome (in assay [7]; with BCL2L11 (gene 10018); in [8]; in [9]) was inactive.
Consider `COc1ccc2sc(C(=O)Nc3nnn[nH]3)c(OC(C)C)c2c1`, for which the half-maximal activity concentration (AC50) in [1] was 11.9 µM (active); in assay [5], 50 µM (active); in assay [7] it was 59.5 µM (active); in the assay with BCL2L11 (gene 10018), 31.1 µM (active); in assay [9], 25.2 µM (active). The call in assay [2], in [3], in [4], in assay [6] and in assay [8] was inactive.
Regarding `CC(C)=CCCC(C)CCO` (stereo not given), the compound was classed as inactive in [1], in [2], in assay [3], in assay [4], in assay [5] and in assay [6]. For the same compound, the result (in [7]; in the assay with BCL2L11 (gene 10018); in [8]; in [9]) was inactive.
`NC(=O)NO`: the compound was classed as inactive in assay [1], in [2], in [3], in assay [4], in assay [5] and in assay [6]. For the same compound, the outcome (in assay [7]; with BCL2L11 (gene 10018); in assay [8]; in assay [9]) was inactive.
Regarding `CC/C(=C\C(=N/O)C(N)=O)C(C)[N+](=O)[O-]` (stereo not given), the call in assay [1], in [2], in [3], in assay [4], in [5] and in assay [6] was inactive. For the same compound, the call (in assay [7]; with BCL2L11 (gene 10018); in [8]; in assay [9]) was inactive.
Turning to `O=C1OC(=O)C2C3C=CC(C3)C12` (stereo not given), the call in [1], in assay [2], in assay [3], in [4], in [5] and in [6] was inactive. Further, the compound was called inactive (in [7]; in the assay with BCL2L11 (gene 10018); in assay [8]; in assay [9]).
Take `O=C(O)c1cccc(N(Cc2cccnc2)c2ccc(OC(F)F)c(OC(F)F)c2)c1`: the results for the half-maximal activity concentration (AC50) in [1] and in assay [3] were 83.3 µM (active) and 79.9 µM (active), respectively. The compound was classed as inactive (in assay [2]; in assay [4]; in assay [5]; in assay [6]; in assay [7]; with BCL2L11 (gene 10018)). In addition, the compound was classed as inactive in assay [8] and in assay [9].
